Data: publication PMC7862700, “An all-to-all approach to the identification of sequence-specific readers for epigenetic DNA modifications on cytosine”

What was measured:
Assay in all cases: DAPPL (digital affinity profiling via proximity ligation, sequencing); 10 mM Tris-HCl pH 7.5, 50 mM NaCl, 1 mM DTT, 4% glycerol, room temperature, 30 min; GST-TFs on glutathione beads, 16-mer random dsDNA library, 0.1% formaldehyde crosslink after washing; high values mean tight binding
Conditions in all cases: protein: recombinant; tags: N-terminal GST; dsDNA, one strand shown
ETV5 = ETV5 (Homo sapiens, UniProt P41161 1-510)
How it was run: (§1)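 Pools were built from human transcription factors expressed in yeast as GST fusions, captured on glutathione beads and DNA-barcoded, along with a tag-only sample. Incubation with 200 nmole of a 16-mer random double-stranded DNA library lasted 30 min at room temperature in Tris/NaCl/DTT/glycerol buffer, and was followed by washing, 0.1% formaldehyde crosslinking, proximity ligation, PCR amplification and Illumina NextSeq500 sequencing. Binding signal is the quotient of each hexamer's read frequency for a factor and its frequency for the tag-only sample.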

ELF4 = ELF4 (Homo sapiens, UniProt Q99607 1-663)
How it was run: as §1

ETV2 = molecular target: T1, ETV2 (Homo sapiens, UniProt O00321 1-342)
T1 sequence: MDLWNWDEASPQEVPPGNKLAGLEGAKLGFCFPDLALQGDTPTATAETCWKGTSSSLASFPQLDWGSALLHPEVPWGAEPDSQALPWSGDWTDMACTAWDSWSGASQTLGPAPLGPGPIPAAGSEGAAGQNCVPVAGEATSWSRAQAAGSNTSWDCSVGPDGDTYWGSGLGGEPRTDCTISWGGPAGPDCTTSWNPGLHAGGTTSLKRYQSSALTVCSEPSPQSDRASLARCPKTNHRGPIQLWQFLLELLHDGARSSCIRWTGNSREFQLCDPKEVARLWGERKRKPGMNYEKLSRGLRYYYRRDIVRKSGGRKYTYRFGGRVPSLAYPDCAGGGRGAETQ
How it was run: as §1

ELF3 = molecular target: T2, ELF3 (Homo sapiens, UniProt P78545 1-371)
T2 sequence: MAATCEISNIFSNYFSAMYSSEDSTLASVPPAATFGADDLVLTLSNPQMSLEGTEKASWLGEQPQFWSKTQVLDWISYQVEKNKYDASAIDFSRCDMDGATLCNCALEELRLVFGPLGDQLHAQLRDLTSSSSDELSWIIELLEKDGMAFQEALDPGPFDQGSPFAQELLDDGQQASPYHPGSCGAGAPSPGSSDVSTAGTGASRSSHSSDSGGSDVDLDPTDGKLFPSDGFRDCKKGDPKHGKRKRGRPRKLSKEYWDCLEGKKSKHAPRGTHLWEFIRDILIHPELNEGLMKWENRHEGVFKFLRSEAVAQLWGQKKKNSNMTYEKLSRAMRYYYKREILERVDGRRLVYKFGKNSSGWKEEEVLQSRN
How it was run: as §1

ETV1 = ETV1 (Homo sapiens, UniProt P50549 1-477)
How it was run: as §1

ERF = molecular target: T3, ERF (Homo sapiens, UniProt P50548 1-548)
T3 sequence: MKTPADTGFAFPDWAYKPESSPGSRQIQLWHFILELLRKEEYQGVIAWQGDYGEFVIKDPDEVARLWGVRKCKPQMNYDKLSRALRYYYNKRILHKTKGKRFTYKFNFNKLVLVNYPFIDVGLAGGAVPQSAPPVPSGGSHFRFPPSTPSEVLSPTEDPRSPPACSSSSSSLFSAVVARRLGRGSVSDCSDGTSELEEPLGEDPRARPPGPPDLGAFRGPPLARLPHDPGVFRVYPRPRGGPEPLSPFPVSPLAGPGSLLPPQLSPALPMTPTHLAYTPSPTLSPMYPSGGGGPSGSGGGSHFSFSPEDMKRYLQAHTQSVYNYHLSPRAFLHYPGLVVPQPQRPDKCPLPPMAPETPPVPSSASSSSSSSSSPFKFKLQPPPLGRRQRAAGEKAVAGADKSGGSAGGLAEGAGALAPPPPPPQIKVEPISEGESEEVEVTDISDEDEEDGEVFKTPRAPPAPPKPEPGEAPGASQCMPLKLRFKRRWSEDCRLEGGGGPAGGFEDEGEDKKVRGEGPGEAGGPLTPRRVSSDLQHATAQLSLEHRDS
How it was run: as §1

ETV3L = molecular target: T4, ETV3L (Homo sapiens, UniProt Q6ZN32 1-361)
T4 sequence: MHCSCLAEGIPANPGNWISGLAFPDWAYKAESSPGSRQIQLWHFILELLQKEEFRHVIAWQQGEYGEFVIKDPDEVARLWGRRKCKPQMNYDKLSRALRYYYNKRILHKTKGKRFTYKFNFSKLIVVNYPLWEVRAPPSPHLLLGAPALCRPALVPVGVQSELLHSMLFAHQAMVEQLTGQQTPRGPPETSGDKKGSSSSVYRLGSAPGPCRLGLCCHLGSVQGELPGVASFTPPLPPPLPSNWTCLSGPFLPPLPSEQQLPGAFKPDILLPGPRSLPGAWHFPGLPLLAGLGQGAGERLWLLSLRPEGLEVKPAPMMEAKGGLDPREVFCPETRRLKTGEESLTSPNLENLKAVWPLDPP
How it was run: as §1

ETS2 = molecular target: T5, ETS2 (Homo sapiens, UniProt P15036 1-469)
T5 sequence: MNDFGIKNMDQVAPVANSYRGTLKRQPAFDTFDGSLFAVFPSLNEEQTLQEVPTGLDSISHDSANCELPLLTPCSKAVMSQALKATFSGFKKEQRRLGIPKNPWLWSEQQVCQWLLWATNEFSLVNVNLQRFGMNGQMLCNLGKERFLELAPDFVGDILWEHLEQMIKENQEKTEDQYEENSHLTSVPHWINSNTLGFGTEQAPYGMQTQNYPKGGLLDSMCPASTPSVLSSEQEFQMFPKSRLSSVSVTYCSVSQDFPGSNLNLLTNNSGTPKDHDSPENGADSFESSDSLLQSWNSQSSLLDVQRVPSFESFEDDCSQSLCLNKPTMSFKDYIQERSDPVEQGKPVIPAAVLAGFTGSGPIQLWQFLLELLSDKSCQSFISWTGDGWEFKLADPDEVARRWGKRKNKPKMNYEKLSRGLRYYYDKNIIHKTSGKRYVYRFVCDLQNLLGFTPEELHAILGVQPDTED
How it was run: as §1

ETV7 = molecular target: T6, ETV7 (Homo sapiens, UniProt Q9Y603 1-341)
T6 sequence: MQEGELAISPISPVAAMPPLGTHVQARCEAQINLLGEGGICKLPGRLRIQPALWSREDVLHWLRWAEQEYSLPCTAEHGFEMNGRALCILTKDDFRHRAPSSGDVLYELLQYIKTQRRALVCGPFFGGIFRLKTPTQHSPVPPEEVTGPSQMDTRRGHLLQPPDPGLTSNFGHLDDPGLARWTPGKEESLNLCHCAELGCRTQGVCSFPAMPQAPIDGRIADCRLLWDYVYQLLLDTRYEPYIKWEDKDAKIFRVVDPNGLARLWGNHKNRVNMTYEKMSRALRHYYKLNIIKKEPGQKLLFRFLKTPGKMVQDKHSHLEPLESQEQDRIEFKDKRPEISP
How it was run: as §1

ETV3 = molecular target: T7, ETV3 (Homo sapiens, UniProt P41162-2 1-143)
T7 sequence: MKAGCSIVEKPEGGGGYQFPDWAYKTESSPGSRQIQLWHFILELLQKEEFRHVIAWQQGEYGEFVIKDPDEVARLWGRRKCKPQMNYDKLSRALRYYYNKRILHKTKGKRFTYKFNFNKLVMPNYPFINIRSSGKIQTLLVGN
How it was run: as §1

Sequence of ETV1 (P50549 whole entry): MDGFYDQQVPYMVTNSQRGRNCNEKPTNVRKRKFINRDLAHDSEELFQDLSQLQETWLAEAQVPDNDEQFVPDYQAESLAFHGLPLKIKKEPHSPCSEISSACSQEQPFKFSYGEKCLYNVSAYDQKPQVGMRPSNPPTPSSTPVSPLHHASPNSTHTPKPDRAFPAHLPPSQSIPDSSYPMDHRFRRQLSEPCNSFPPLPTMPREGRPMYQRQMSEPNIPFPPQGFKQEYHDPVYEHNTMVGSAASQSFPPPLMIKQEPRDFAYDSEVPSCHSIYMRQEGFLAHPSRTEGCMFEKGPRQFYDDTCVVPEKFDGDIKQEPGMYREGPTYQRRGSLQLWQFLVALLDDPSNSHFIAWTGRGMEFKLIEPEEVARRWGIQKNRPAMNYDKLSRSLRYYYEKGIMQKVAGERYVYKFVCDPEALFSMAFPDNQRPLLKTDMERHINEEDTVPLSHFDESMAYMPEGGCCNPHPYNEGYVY
Sequence of ELF4 (Q99607 whole entry): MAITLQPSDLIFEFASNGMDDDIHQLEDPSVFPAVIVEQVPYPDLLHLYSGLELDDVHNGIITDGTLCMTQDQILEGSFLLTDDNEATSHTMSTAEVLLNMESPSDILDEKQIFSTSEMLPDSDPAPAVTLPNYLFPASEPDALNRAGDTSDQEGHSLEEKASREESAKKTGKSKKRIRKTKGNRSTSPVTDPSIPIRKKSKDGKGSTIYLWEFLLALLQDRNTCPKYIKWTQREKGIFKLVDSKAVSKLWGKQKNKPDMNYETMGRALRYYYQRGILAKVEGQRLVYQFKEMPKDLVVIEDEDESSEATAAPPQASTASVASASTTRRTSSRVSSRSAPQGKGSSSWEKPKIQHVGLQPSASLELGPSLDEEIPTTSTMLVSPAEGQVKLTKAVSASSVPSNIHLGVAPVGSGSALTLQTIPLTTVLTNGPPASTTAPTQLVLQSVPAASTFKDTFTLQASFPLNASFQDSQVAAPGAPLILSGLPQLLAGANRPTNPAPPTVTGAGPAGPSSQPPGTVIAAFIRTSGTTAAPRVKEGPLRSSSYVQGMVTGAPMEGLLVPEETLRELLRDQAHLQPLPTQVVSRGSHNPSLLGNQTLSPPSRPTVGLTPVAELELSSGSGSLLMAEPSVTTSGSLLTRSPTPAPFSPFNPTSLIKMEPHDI
Sequence of ETV5 (P41161 whole entry, the tested form may be a part): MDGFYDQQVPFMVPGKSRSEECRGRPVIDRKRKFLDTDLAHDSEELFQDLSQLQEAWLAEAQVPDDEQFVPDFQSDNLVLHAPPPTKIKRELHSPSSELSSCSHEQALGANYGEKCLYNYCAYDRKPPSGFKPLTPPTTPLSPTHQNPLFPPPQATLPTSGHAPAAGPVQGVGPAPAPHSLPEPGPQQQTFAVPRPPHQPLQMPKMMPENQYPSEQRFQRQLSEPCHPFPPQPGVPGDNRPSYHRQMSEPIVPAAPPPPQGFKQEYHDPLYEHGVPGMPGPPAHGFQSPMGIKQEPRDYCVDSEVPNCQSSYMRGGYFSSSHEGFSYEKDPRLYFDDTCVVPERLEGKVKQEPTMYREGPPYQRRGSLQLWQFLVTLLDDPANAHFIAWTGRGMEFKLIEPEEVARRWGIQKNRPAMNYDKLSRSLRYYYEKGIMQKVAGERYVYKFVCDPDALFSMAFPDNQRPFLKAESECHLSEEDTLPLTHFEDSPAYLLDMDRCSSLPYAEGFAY

## GCAATT
ETV5
  binding signal: 1.12 fold enrichment (6-mer frequency, TF over GST control)
ELF4
  binding signal: 1.12 fold enrichment (6-mer frequency, TF over GST control)
ETV2
  binding signal: 1.01 fold enrichment (6-mer frequency, TF over GST control)
ELF3
  binding signal: 1.17 fold enrichment (6-mer frequency, TF over GST control)
ETV1
  binding signal: 1.06 fold enrichment (6-mer frequency, TF over GST control)
ERF
  binding signal: 1.2 fold enrichment (6-mer frequency, TF over GST control)
ETV3L
  binding signal: 1.08 fold enrichment (6-mer frequency, TF over GST control)
ETS2
  binding signal: 1.09 fold enrichment (6-mer frequency, TF over GST control)
ETV7
  binding signal: 1.18 fold enrichment (6-mer frequency, TF over GST control)
ETV3
  binding signal: 1.18 fold enrichment (6-mer frequency, TF over GST control)
